# Measurements: the supplement of paper PMC6897291
# Test system: RIVA
# Assay: growth inhibition by drug alone (1 - RLU/untreated control) (fraction); higher = stronger inhibition
# Conditions: 177Lu-lilotomab satetraxetan 0 ug/ml
# Experimental: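 RIVA (RI-1) ABC-DLBCL cells were pretreated or not for 18 h with 0.5 ug/ml 177Lu-lilotomab satetraxetan (600 MBq/mg), washed and seeded (3000 cells/well) on 384-well plates pre-printed with the Selleck Cambridge Cancer Compound library. Viability was read by RealTime-Glo luminescence on days 3-6 after seeding. Effect = 1 - RLU/mean RLU of the 48 untreated no-drug control wells per plate; Bliss score = (M-E)/(1-Fa).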
Compound,"growth inhibition by drug alone (10 nM, time (day): 3)","growth inhibition by drug alone (10 nM, time (day): 4)","growth inhibition by drug alone (10 nM, time (day): 5)","growth inhibition by drug alone (10 nM, time (day): 6)","growth inhibition by drug alone (100 nM, time (day): 3)","growth inhibition by drug alone (100 nM, time (day): 4)","growth inhibition by drug alone (100 nM, time (day): 5)","growth inhibition by drug alone (100 nM, time (day): 6)"
C=C1C[C@@H]2[C@H](CC[C@]3(C)C(=O)CC[C@@H]23)[C@@]2(C)C=CC(=O)C=C12 [Exemestane],0.0187,0.00346,-0.0171,-0.272,-0.247,-0.223,-0.21,-0.228
N[C@@H](Cc1ccc(N(CCCl)CCCl)cc1)C(=O)O [Melphalan],-0.0205,0.000425,-0.0866,-0.459,-0.259,-0.175,-0.164,-0.265
O=P1(N(CCCl)CCCl)NCCCO1 (stereo not given) [Cyclophosphamide monohydrate],-0.165,-0.182,-0.227,-0.326,0.0466,-0.0413,-0.0801,-0.114
CC(C)[C@]12O[C@H]1[C@@H]1O[C@]13[C@]1(O[C@H]1C[C@H]1C4=C(CC[C@@]13C)C(=O)OC4)[C@@H]2O [Triptolide],0.376,0.671,0.753,0.792,0.907,0.934,0.957,0.967
O=C(O)c1nn(Cc2ccc(Cl)cc2Cl)c2ccccc12 [Lonidamine],0.0283,0.0585,0.0114,-0.393,-0.419,-0.301,-0.332,-0.381
